RGS4 inhibitor: inhibitors of human regulator of G protein signaling 4; Transcreener GDP fluorescence polarization, RGS4-accelerated GTP hydrolysis; P49798; AID 504845; Potency, µM (series often up to 114 µM), actives largely listed as inhibitors; 390,000 tested, 0.039% active; active = well fitted inhibition curve with a large enough effect; inconclusive = small, poorly fitted or top-dose-only effect; inactive = no such curve, though single readings can be large or run the other way; note: nearly all actives have a fitted effect of over 75% in size
Target sequence (P49798 whole entry, looked up): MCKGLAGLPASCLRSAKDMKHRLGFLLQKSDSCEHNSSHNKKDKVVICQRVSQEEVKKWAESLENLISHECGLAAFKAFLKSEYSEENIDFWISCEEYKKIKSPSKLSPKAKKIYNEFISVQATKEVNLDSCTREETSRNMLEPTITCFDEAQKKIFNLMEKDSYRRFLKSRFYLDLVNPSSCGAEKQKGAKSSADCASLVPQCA
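MLSMR compounds (23 nl, pin-transferred) preincubated 10 min at room temperature with a 500nM (2x) first reagent, then RGS4 at 900nM (2x) plus Transcreener GDP mix added; fluorescence polarization (620/688 nm) read before and after 90 min at 30 °C.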
PI4K2A inh: blocks human PI4K2A kinase activity; Q9BTU6; purified PI4K2A, ADP-Glo luminescence, 1 h; active compounds read low; activity change, negative = inhibition, % at 76.9 µM; 420,000 tested, 0.13% active; AID 1346378; in the data active = activity change below about -50%; inconclusive = mostly about -30% to -49%
Target sequence (Q9BTU6 whole entry, looked up): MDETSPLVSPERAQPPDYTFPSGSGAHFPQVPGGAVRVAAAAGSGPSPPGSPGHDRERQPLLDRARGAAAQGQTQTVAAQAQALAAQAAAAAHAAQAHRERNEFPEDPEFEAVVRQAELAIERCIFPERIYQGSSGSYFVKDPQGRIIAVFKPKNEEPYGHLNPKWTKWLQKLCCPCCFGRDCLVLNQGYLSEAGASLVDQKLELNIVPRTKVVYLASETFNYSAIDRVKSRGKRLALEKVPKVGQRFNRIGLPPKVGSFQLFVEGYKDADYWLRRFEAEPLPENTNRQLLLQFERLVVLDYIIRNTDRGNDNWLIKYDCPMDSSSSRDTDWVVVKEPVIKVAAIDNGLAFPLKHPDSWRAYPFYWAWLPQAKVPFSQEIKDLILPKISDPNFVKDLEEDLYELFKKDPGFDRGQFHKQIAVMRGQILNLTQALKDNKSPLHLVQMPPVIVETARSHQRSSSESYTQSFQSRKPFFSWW
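ADP-Glo luminescence measured ADP generated by PI4K2A enzyme (4 ug/mL before mixing) with 1.2 mM PI substrate (pre-mix) and 300 microM ATP (pre-mix). Tris pH7.5 buffer with MgCl2, Triton X-100; 1 h reaction at ambient temperature.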
DRD3 antagonist: blocks the human D3 dopamine receptor; D3R cells, DiscoveRx beta-arrestin luminescence, antagonist mode; active compounds read low; max response, negative = inhibition, %; 360,000 tested, 2.5% active; in the data active = max response below about -50%; inconclusive = no clear call, values can overlap the other calls
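Cells expressing the human receptor were seeded at 1500 cells/well, incubated overnight at 37 degrees C in 5% CO2, then exposed to library compounds with dopamine controls for 90 minutes at 37 degrees C before luminescent detection.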
Akt phos inh: inhibitors of Akt phosphorylation | AID 651550 | activity change, % for hits at 50 µM | 360,000 tested, 0.32% active | Neuro2A IGF-stimulated pAkt S473 HTRF, 20 min; active compounds read low; in the data active = activity change below about -80%; inconclusive = mostly about -51% to -80%
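Neuro2A cells in DMEM with 0.5% FBS, overnight at 37 deg C, given compound at single 50 µM final, then IGF (6 nM final) for 20 min at 37 deg C. Lysed; phospho-Akt Ser473 by HTRF after 24 h, 665/615 ratio.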
DRD3 agonist: activates the human D3 dopamine receptor; 410,000 tested, 0.58% active; D3R DiscoveRx beta-arrestin cells, luminescence, 90 min; P35462; max activation, %; in the data active = max activation above about 30%
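Agonist-mode cell screen: cells plated at 1500/well and incubated overnight at 37 °C, then exposed to library compounds for 90 min at 37 °C. Detection reagent was added for 30–60 min at room temperature, and luminescence was read.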
LDHA block: inhibitors of human lactate dehydrogenase A. purified LDHA, NADH/diaphorase-resazurin fluorescence; active compounds read low. activity change, % (values are at about 110 or 230 µM). 480,000 tested, 0.15% active; in the data active = activity change below about -30%; inconclusive = mostly about -25% to -30%
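Human LDH5 (2 nM) was incubated with 0.06 mM NADH and 0.2 mM pyruvate for 5 min at room temperature in Tris pH 7.4. Remaining NADH was coupled through diaphorase/resazurin, and resorufin fluorescence was read at 0 and 20 min.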
Numbers stand for hits. Only some compounds are listed: those with a hit (about 2.8% of all), similar ones and a draw of the others.

Results for COc1ccccc1-c1cc(C(F)(F)F)nc(S(=O)(=O)CCCC(=O)NCc2ccc(F)cc2)n1 ?
RGS4 inhibitor: inactive; PI4K2A inh: inactive; DRD3 antagonist: -67.0; Akt phos inh: inactive; DRD3 agonist: inactive; LDHA block: inactive

What do the screens show for `CC1(C)[C@@H](O)CC[C@]2(C)[C@H]3C(=O)C=C4[C@@H]5C[C@@](C)(C(=O)O)CC[C@]5(C)CC[C@@]4(C)[C@]3(C)CC[C@@H]12`?
RGS4 inhibitor: inactive; PI4K2A inh: inactive; DRD3 antagonist: inactive; Akt phos inh: inactive; DRD3 agonist: inactive; LDHA block: inactive

How did CCCOc1ccc(NC(=O)C(=O)c2c(C)[nH]c3ccccc23)cc1 do in these assays?
LDHA block: inactive

How did [2H]C1=C([2H])C([2H])(CC(=C)C)[N+](C)(C)C([2H])(CC(=C)C)C1[2H] (configuration not stated) do in these assays?
LDHA block: inactive

Results for CCC(C(=O)OCCOCCN(CC)CC)c1ccccc1 (configuration not stated) ?
RGS4 inhibitor: inactive; PI4K2A inh: inactive; DRD3 antagonist: inactive; Akt phos inh: inactive; DRD3 agonist: inactive; LDHA block: inactive

Results for CCOC(=O)CSc1nc2ccccc2c(=O)n1NC(=O)c1ccccc1 ?
RGS4 inhibitor: inactive; PI4K2A inh: inactive; DRD3 antagonist: inactive; Akt phos inh: inactive; DRD3 agonist: 35; LDHA block: inactive

Results for N#CC1=C(N)C(C#N)(C#N)[C@H](c2cccnc2)[C@H]2CN(C(=O)OCc3ccccc3)CC=C12 ?
RGS4 inhibitor: inactive; PI4K2A inh: inactive; DRD3 antagonist: inconclusive; Akt phos inh: inactive; DRD3 agonist: inactive; LDHA block: inactive

How did CCOc1ccccc1N1CC(C(=O)Nc2ccc(C(=O)O)cc2)CC1=O (configuration not stated) do in these assays?
RGS4 inhibitor: inactive; PI4K2A inh: inactive; DRD3 antagonist: inactive; Akt phos inh: -112%; DRD3 agonist: inactive; LDHA block: inactive

What do the screens show for `COc1ccc2cc(CNc3ccc(C)cc3)c(=O)n(CC(=O)Nc3ccc(C)cc3C)c2c1`?
LDHA block: inactive

How did CCN1CCN(CCOc2cccc(Oc3ccccc3)c2)CC1 do in these assays?
RGS4 inhibitor: inactive; PI4K2A inh: inactive; DRD3 antagonist: inactive; Akt phos inh: inactive; DRD3 agonist: inactive; LDHA block: -33

How did COc1ccc(F)cc1S(=O)(=O)NC1CC(C)(C)NC(C)(C)C1 do in these assays?
RGS4 inhibitor: inactive; PI4K2A inh: inactive; DRD3 antagonist: inactive; Akt phos inh: -112.2%; DRD3 agonist: inactive; LDHA block: inactive

What do the screens show for `C=CCNc1nc(-c2ccc3[nH]c(=O)oc3c2)cs1`?
LDHA block: inactive

Results for CCOc1c(OC(C)=O)ccc(/C=C2\N=C(SCC)SC2=O)c1[N+](=O)[O-] ?
RGS4 inhibitor: inconclusive; PI4K2A inh: inactive; DRD3 antagonist: -70; Akt phos inh: inactive; DRD3 agonist: inactive; LDHA block: inactive

Results for CCOC(=O)N1CCN(S(=O)(=O)c2ccc(C(=O)Nc3nnc(C)o3)cc2)CC1 ?
RGS4 inhibitor: inactive; PI4K2A inh: inactive; DRD3 antagonist: -51; Akt phos inh: inactive; DRD3 agonist: inactive; LDHA block: inactive

Results for Cc1ccc(NC(=S)N(C)N)cc1Cl ?
RGS4 inhibitor: inactive; PI4K2A inh: inactive; DRD3 antagonist: inactive; Akt phos inh: inactive; DRD3 agonist: inactive; LDHA block: inactive

What do the screens show for `COc1ccc(C(=O)OCc2c(-c3ccccc3)ncc3ccccc23)cc1`?
RGS4 inhibitor: inactive; PI4K2A inh: inactive; DRD3 antagonist: -50; Akt phos inh: inactive; DRD3 agonist: inactive; LDHA block: inactive

Results for Cc1ccc(Sc2nc(-c3ccccc3)nnc2C(F)(F)F)cc1 ?
RGS4 inhibitor: inactive; PI4K2A inh: inactive; DRD3 antagonist: -70; Akt phos inh: inactive; DRD3 agonist: inactive; LDHA block: inactive

How did Cn1ncc(S(=O)(=O)Cc2ccccc2)c(Br)c1=O do in these assays?
RGS4 inhibitor: 2.7µM; PI4K2A inh: inactive

What do the screens show for `COc1ccc(C(CNC(=O)COc2cccc(C(F)(F)F)c2)N2CCCC2)cc1` (configuration not stated)?
RGS4 inhibitor: inactive; PI4K2A inh: inactive; DRD3 antagonist: -107; Akt phos inh: inactive; DRD3 agonist: inactive; LDHA block: inactive

How did Cc1ccc(CN(C)CC(=O)NC(=O)NC2CCCC2)cc1 do in these assays?
LDHA block: inactive

Results for O=C1c2ccccc2NC(c2ccc3c(c2)OCO3)N1Cc1ccco1 (configuration not stated) ?
RGS4 inhibitor: inactive; LDHA block: inactive

Results for COc1ccc(S(=O)(=O)N2CCCCC2c2cc(C(=O)N3CCOCC3)no2)cc1 (configuration not stated) ?
PI4K2A inh: inactive; DRD3 antagonist: -96; Akt phos inh: inactive; DRD3 agonist: inactive; LDHA block: inactive

How did N#Cc1c(NC(=O)c2ccc([N+](=O)[O-])o2)sc2c1CCC2 do in these assays?
RGS4 inhibitor: inactive; PI4K2A inh: inactive; DRD3 antagonist: -63; Akt phos inh: inactive; DRD3 agonist: inactive; LDHA block: inactive

What do the screens show for `COc1ccc(N=N/C(=C\O)C(=O)c2cccs2)cc1`?
RGS4 inhibitor: inactive; PI4K2A inh: inactive; DRD3 antagonist: inactive; Akt phos inh: inactive; DRD3 agonist: inactive; LDHA block: inactive

How did Cc1[nH]nc(-c2cccnc2)c1N=NN(C)C do in these assays?
RGS4 inhibitor: inactive; PI4K2A inh: inactive; DRD3 antagonist: -89.5; Akt phos inh: inactive; DRD3 agonist: inactive; LDHA block: inactive

How did CCn1c(C)[n+](CCOCC[n+]2c(C)n(CC)c3cc(Cl)c(Cl)cc32)c2cc(Cl)c(Cl)cc21 do in these assays?
RGS4 inhibitor: inactive; PI4K2A inh: inactive; DRD3 antagonist: inactive; Akt phos inh: inactive; DRD3 agonist: inactive; LDHA block: -42.6

Results for CC1(C)[C@@H](O)CC[C@]2(C)C3C(O)C=C4[C@H]5C[C@@](C)(CO)CC[C@]5(C)CC[C@]4(C)[C@]3(C)CC[C@@H]12 (some centres not stated) ?
RGS4 inhibitor: inactive; PI4K2A inh: inactive; DRD3 antagonist: inactive; Akt phos inh: inactive; DRD3 agonist: 65; LDHA block: inactive

What do the screens show for `C=CCSc1nnc(NC(=O)COc2ccc3ccccc3c2)s1`?
RGS4 inhibitor: inactive; PI4K2A inh: inactive; DRD3 antagonist: -66; Akt phos inh: inactive; DRD3 agonist: inactive; LDHA block: inactive

What do the screens show for `CCOc1cc(CNCCc2ccc(S(N)(=O)=O)cc2)ccc1OCC(=O)NC1CCCCC1`?
RGS4 inhibitor: inactive; PI4K2A inh: inactive; DRD3 antagonist: inactive; Akt phos inh: inactive; DRD3 agonist: inactive; LDHA block: inactive

How did CCOC(=O)c1ccc(NC(=O)c2nc[nH]c2C(=O)NCCCCCNC(=O)OC(C)(C)C)cc1 do in these assays?
RGS4 inhibitor: inactive; PI4K2A inh: inactive; DRD3 antagonist: inactive; Akt phos inh: inactive; DRD3 agonist: 52; LDHA block: inactive
